From PubChem
Compounds with a hit are over-represented: about 1.9% of the library has one in this group of screens.
HTT cytoprotect – Huntington cell model cytoprotection by ATP luminescence; 0.14% of 230,000 active; PC12 HTT-Q103 induced, cytoprotection, ATP luminescence, 40 h; AID 1471; Potency, µM (titrated, usually from 56.4 µM), without a hit: cytoprotection (ATP increase), most hits filed as activators; further: % of control where 0% means no effect; nearly all actives have a fitted effect of over 45% in size
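PC12 cells with ecdysone-inducible HTT exon 1 Q103-GFP, induced with 100 nM tebufenozide and co-treated with library compounds in a dose series (1536-well, 1500 cells/well). Cytoprotection read as ATP content by ATPlite luminescence.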
HTT aggregate – reduces HttQ103-GFP aggregates in PC12 cells; PC12 HttQ103-GFP aggregates, Acumen cytometry, 40 h; Potency, µM (series often up to 46.1 µM), without a hit: at the top dose activity change, negative = inhibition, most hits filed as inhibitors; 1.1% of 220,000 active; AID 1688; further: on the % scale 0 is the no-effect control and ±100 the full control effect; nearly all actives have a fitted effect of over 60% in size
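Inducible Q103 Huntingtin exon 1–GFP PC12 line, 1500 cells/well in phenol red free DMEM with 5% equine and 5% calf serum. Tebufenozide 100 nM induced expression; compounds titrated; aggregates quantified by cytometry.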
ERK EGF inh – EGF-driven ERK pathway inhibition; HEK293-V1b, EGF-stimulated phospho-ERK AlphaScreen; Potency, µM (top dose mostly 11.5 µM), inactives show at the top dose activity change, negative = inhibition, most hits filed as inhibitors; 0.41% of 130,000 active; AID 1454;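 further: plate controls were stimulated vehicle wells for no effect and unstimulated vehicle basal for full effect; nearly all actives have a fitted effect of over 55% in size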
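Homogeneous cell-based phospho-ERK assay: HEK293/V1b cells in 1% FBS, compound 30 min then EGF 5 min, AlphaScreen luminescence. Activity normalized between DMSO and 25 nM EGF controls; AC50 from Hill modelling.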
IMPase Li cell – cell-permeable IMPase inhibitors with lithium potentiation; Potency, µM (titrated, usually from 59.4 µM), for the others: top-dose activity, negative = IMPase inhibition, actives largely listed as inhibitors; CHO-M1 cells, IP1 TR-FRET (IP-One), carbachol + lithium; 0.35% of 210,000 active;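 further: IP1 builds up when IMPase is blocked and the TR-FRET signal falls; plate controls were basal vehicle for no effect and high inhibitor control for full effect; nearly all actives have a fitted effect of over 50% in size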
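Concentration–response in CHO-M1 cells, lithium-potentiated; 30 min at 37C. IP1 detected by competitive TR-FRET after 10 min lysis at RT. Hill-fitted AC50.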
NPSR antagonist – antagonists of human neuropeptide S receptor cAMP signaling | Q6W5P4 | CHO-NPSR cells, cAMP TR-FRET, antagonist mode | Potency, µM (titrated, usually from 38.3 µM), for inactives: at the highest dose activity change, negative = inhibition, most hits filed as inhibitors | 1% of 220,000 active; further: on the % scale 0 is the no-effect control and ±100 the full control effect; nearly all actives have a fitted effect of over 50% in size
Target sequence (Q6W5P4 whole entry, looked up): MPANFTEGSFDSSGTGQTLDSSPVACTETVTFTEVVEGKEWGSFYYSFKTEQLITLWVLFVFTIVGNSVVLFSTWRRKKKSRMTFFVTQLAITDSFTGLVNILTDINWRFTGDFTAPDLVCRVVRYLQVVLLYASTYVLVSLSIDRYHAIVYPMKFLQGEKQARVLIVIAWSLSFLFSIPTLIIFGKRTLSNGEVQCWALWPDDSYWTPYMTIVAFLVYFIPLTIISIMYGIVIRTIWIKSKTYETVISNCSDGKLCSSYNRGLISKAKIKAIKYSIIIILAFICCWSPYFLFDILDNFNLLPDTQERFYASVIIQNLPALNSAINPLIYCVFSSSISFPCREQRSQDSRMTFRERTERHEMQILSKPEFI
Starred values were filed as active, the others as inactive; u = inconclusive; x = no result shown; [ ] = dose if it differs, or a comment. The call rests on the fitted dose curve; in most records, active means well fitted curve in the direction sought with a large enough effect; inconclusive means small, poorly fitted or top-dose-only effect, or another doubt; inactive means no such curve, though single readings can be large; an effect the other way counts as inactive or inconclusive. Potency means the concentration at half of the fitted maximal effect.

SMILES | HTT cytoprotect | HTT aggregate | ERK EGF inh | IMPase Li cell | NPSR antagonist
O=C(/C=C\c1cccs1)c1c(O)ccc2ccc(=O)oc12 | 11.6%[10 µM] | 11.2µM* | 12.4% | 3.7% | -24.8%
C=CCOC(=O)N[C@H](/C(C(=O)OC)=C(\C)NCc1ccccc1)c1cccc(OC)c1 | -28.5% | x | 1.1% | 14.0% | x
COC(=O)c1cc2ccccn2c2c(C(=O)OC)c(C(=O)OC)cc1-2 | -16.6% | 8.4% | x | 13.2%[38.3 µM] | -21.5%[46.1 µM]
COc1ccc(NC(=S)NC(NC(=O)c2cccc(Cl)c2)C(Cl)(Cl)Cl)c([N+](=O)[O-])c1 (centres undefined) | 17.6%[10 µM] | 28.2µM* | 0.5% | 10.7% | 10µM*
Cc1ccnc(NC(c2ccsc2)c2ccc3ccc(C)nc3c2O)c1 (centres undefined) | -19.3%[1.9 µM] | 7.6%[9.22 µM] | 31.6µM* | 15.0% | -25.9%
COc1ccccc1Nc1nc(NCc2ccco2)c2ccccc2n1 | -1.8%[10 µM] | -22.8%[9.22 µM] | u | x | u
CO[C@@H]1/C=C\O[C@]2(C)Oc3c(C)c(O)c4c(O)c(cc(O)c4c3C2=O)NC(=O)/C(C)=C\C=C/[C@H](C)[C@@H](O)[C@H](C)[C@H](O)C(C)[C@H](OC(C)=O)[C@@H]1C (some centres undefined) | x | x | x | -6.1% | x
COC(=O)C/C=C/[C@@H](C)[C@H](O)c1ccccc1Br | u | x | -0.8% | 19.5% | x
CCCCCCCCCCCCCCCC(=O)NC(C)C(=O)O (centres undefined) | 2.3% | x | 4.2% | 6.3% | x
CCCCC/C=C\C/C=C\C/C=C\CCCCC(N)=O | 24.2% | x | -3.1% | 2.4% | x
CC(C)c1ccccc1S(=O)(=O)c1cc(N)c2ncccc2c1[N+](=O)[O-] | 7.94µM* | x | 4.7% | 5.4% | x
CN(C)S(=O)(=O)Oc1cccc(C(=O)Nc2cccc(Cl)c2)c1 | 33.0% | -25.1% | x | 12.6%[38.3 µM] | -6.4%[46.1 µM]
CCCCCCCCCCCCCC(=O)N[C@H](C)[C@@H](O)c1ccccc1 | -9.4% | x | -2.9% | -7.7% | x
CCC(C)(C)c1ccc(OCCCC[n+]2ccc(C)cc2)c(C(C)(C)CC)c1 | -80.0% | 17.8µM* | u | 10.9% | u
CC(N)=NCCCC(N)C(=O)O (centres undefined) | x | x | 0.6% | 5.3% | -10.7%[46.1 µM]
CCCn1c(C)nc2c(NCCOC)nc(C)nc21 | -3.9% | x | -2.3% | -6.6% | x
COc1ccc2c(c1)C(=O)[C@H](OC(=O)N[C@H]1CCCc3ccccc31)[C@@H](c1ccc(OC)c(Br)c1)O2 | 26.2% | x | -6.5% | 4.5% | x
O=[N+]([O-])c1cc(Cl)c(O)c2ncccc12 | -164.6% | 7.94µM* | -8.0% | -6.3% | -39.6%
CCNc1ncc2nc(CCc3ccccc3)c(=O)n(-c3ccccc3)c2n1 | -22.6% | x | -9.7% | -4.5% | x
CC(=O)c1ccccc1OCCn1nnc(-c2ccc(C)cc2)n1 | 2.1%[10 µM] | 20µM* | 2.4% | 14.3% | 0.8%[46.1 µM]
O=C(c1ccc(CSc2nc3ccncc3[nH]2)cc1)N1CCN(c2cccc(Cl)c2)CC1 | x | u | 17.8µM* | 22.3% | -15.7%
CCS(=O)(=O)N1Cc2ccccc2CC1C(=O)Nc1nnc(SCc2ccc(C#N)cc2)s1 (centres undefined) | -5.0%[10 µM] | 12.6µM* | 6.2% | 1.8% | 2.4%
Cc1ccccc1Oc1nnc(-c2cccs2)c2ccccc12 | 11.8%[10 µM] | 3.55µM* | x | x | u
COc1cccc(-n2nc(C#N)c(Cl)cc2=O)c1 | -173.0% | 3.55µM* | 3.7% | 10.9% | -40.8%
C/C(=C\C(=O)O)C(=O)Nc1nccs1 | 2.1% | 0.112µM* | x | -0.9%[38.3 µM] | -8.6%[46.1 µM]
SMILES | HTT cytoprotect | HTT aggregate | ERK EGF inh | IMPase Li cell | NPSR antagonist
COc1ccc(C(CCN(Cc2ccc(OC)c(OC)c2)C(C)=O)c2ccccc2)cc1 (centres undefined) | 3.2%[10 µM] | -1.1% | x | x | -19.7%[46.1 µM]
O=[N+]([O-])c1cc(Cl)c2cccnc2c1O | -169.6% | u | -6.5% | -2.3% | -40.8%
COc1ccc(N=c2cc(-c3ccc(OC)cc3)oc3ccccc23)cc1 | -0.7%[10 µM] | -24.2% | u | 13.7% | -46.5%
NC1(C(=O)O)CCc2cc(P(=O)(O)O)ccc21 (centres undefined) | -28.8% | x | x | -6.3% | x
COC(=O)[C@@H](NC(=O)O[C@@H]1C(=O)c2cc(OC)ccc2O[C@H]1c1cccc(OC)c1)C(C)C | x | x | -15.3% | 14.8% | x
CCNc1oc(-c2cccc3ccccc23)nc1C#N | -17.3% | 3.8% | x | u | -6.4%[46.1 µM]
CN(C)CCCCl | -0.9% | x | x | -13.8% | x
COc1ccc(-c2csc3ncnc(Nc4ccc(O)cc4)c23)cc1 | 4.4%[10 µM] | -21.3%[9.22 µM] | 28.2µM* | 4.8% | 4.1%
COc1cccc(NC(=O)Cn2c(=O)n(CCC(=O)NCc3ccco3)c(=O)c3ccccc32)c1 | 3.16µM* | 20.7% | -3.9% | 3.6% | -11.0%
COc1cccc(/C=N/NC(=O)CNC(=O)c2ccc3c(c2)OCCO3)c1O | -0.1%[10 µM] | 35.5µM* | 3.6% | -1.2% | 10.1%
N[C@H](CCCC(=O)O)C(=O)O | -15.7%[1.9 µM] | x | x | x | x
COC(=O)[C@@]1(Cc2ccc(OC)cc2)[C@@H]2C(=CC(=O)[C@H]2CC(=O)C(=O)N(C)C)CN1C(=O)c1ccccc1 | u | u | -0.4% | 4.1% | -39.9%
CC(=O)C1=C(C)NC(SCC(=O)c2cc(Cl)ccc2Cl)=C(C#N)C1c1ccco1 (centres undefined) | -3.5% | u | x | -1.0%[38.3 µM] | 10µM*
O=C(O)CCCNc1cc(N2CCC3(CC2)OCCO3)c2noc3c2c1C(=O)c1ccccc1-3 | -40.8% | -3.8% | x | 108.8%[38.3 µM] | 10µM*
O=S(=O)(NC1CCCC1)c1ccc(S(=O)(=O)N2CCc3ccccc32)cc1 | 27.0%[10 µM] | 11.2µM* | 5.0% | 21.7% | -15.7%
COCCCN1C(=O)C(O)=C(C(=O)c2ccco2)C1c1ccccc1 (centres undefined) | 4.4%[10 µM] | 6.2% | x | 7.94µM* | u
Cc1ccccc1NC(=O)CCC(=O)N/N=C/c1cc([N+](=O)[O-])ccc1O | x | 12.6µM* | -0.7% | 2.8% | 3.0%
COc1ccc2[nH]cc(CCNc3nc(-c4cccc(C#N)c4)nc4ccccc34)c2c1 | -254.6% | x | x | 11.8% | x
COc1cc(OC)nc(-n2ncc(Br)c(Br)c2=O)n1 | x | 4.47µM* | -10.8% | -18.3% | 6.31µM*
